PrPC TRFRET = cell surface PrPC inhibition, primary TR-FRET screen | P04156 | TR-FRET read-out | inhibition, % at 13.8 µM | 0.43% of 370,000 active | AID 720596; in the data active = inhibition above about 24%; note: 0% = median of the test wells and 100% = reference compound wells
GDH-TPI counter = GDH-TPI coupled enzyme inhibition counter-screen. GDH-TPI coupled enzyme counterscreen, NADH absorbance. inhibition, % at 4.8 µM. 1.2% of 360,000 active; in the data active = inhibition above about 30%;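 note: 0% = DMSO wells and 100% = wells lacking the enzyme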
FBA Mtb inh = Mtb fructose-bisphosphate aldolase inhibition; purified M. tuberculosis FBA, fluorescence read-out; AID 588726; inhibition, % at 1 µM; 2.3% of 360,000 active; in the data active = inhibition above about 27%;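 note: 0% = vehicle and 100% = reference inhibitor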
BJeLR viability = BJeLR cell viability loss; inhibition, % (concentration not given with the values); 0.17% of 300,000 active; BJeLR (HRASV12) viability, CellTiter-Glo ATP luminescence, 48 h; AID 1554; in the data active = inhibition above about 50%
RecA intein inh = blocks M. tuberculosis RecA intein splicing. P9WHJ3. 0.75% of 290,000 active. cell-free RecA intein splicing, fluorescence. inhibition, % (no concentration beside the values); in the data active = inhibition above about 30%;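 note: 0% = vehicle wells and 100% = reference inhibitor control wells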
Target sequence (P9WHJ3 whole entry, looked up): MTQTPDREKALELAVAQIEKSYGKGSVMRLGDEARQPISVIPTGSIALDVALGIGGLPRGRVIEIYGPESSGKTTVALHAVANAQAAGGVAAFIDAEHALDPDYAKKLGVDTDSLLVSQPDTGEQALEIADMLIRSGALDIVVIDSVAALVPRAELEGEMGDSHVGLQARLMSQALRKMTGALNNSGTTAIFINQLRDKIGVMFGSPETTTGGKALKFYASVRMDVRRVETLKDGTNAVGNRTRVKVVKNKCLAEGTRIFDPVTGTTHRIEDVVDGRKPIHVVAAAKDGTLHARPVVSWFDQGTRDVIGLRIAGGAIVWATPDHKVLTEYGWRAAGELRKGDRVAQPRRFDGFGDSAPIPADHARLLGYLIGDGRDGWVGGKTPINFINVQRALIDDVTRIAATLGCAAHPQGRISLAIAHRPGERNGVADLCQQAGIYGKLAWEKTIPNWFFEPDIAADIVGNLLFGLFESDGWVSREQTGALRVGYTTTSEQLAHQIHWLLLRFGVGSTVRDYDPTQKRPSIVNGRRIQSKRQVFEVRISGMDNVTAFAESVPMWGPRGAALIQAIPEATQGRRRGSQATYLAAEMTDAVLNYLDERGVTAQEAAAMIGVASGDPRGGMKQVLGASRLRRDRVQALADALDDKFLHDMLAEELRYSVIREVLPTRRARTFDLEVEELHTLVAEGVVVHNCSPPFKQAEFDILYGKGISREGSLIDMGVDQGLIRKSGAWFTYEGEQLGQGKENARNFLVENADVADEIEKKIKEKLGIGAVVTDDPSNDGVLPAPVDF
* marks the source's active call; other numbers are inactive results; i = inactive; nt = not tested or not shown; + = active, no number. Only some compounds are listed: those with a hit (about 4.2% of all), similar ones and a draw of the others.

SMILES	PrPC TRFRET	GDH-TPI counter	FBA Mtb inh	BJeLR viability	RecA intein inh
CCOc1ccc(C(=O)Nc2cccc(-c3cc4ccccc4oc3=O)c2)cc1[N+](=O)[O-]	-7	32*	2	-1	4
CCOC(=O)C1CCN(c2nc(N)c3c(N)nc(SCC(=O)O)cc3c2C#N)CC1	-5	8	25	-2	45*
CCN1CCN(c2ncc(C(=O)Nc3ccccc3C(=O)OC)c3ccccc23)CC1	-7	31*	9	7	2
CC(=O)/C(=N\Nc1ccc(C)cc1)N1CCOCC1	12	31*	-1	-3	-1
Cc1[nH][nH]c(=O)c1C(c1ccccc1[N+](=O)[O-])C(C#N)C#N (centres undefined)	1	-1	5	2	70*
O=C(O)COc1ccc2c(c1)O/C(=C\c1cccs1)C2=O	-30	42*	5	-2	nt
COc1ccc(C2C=C(c3ccccc3)Nc3ncnn32)cc1 (centres undefined)	-11	14	118*	-1	-62
COC(=O)CN1CCN(C(=O)c2nocc2C)CC1	0	nt	nt	nt	nt
O=C(CSC1=NCCS1)Nc1ccc(S(=O)(=O)N2CCCCCC2)cc1	4	5	2	0	33*
Cc1cc(C)cc(Cn2c3ccc(NC(=O)NCc4ccc(F)cc4)cc3c(=O)n2C)c1	12	8	133*	nt	nt
Cc1ccccc1C(=O)N(C)[C@H]1C[C@H]2c3[nH]c4c(-c5ccc6c(c5)OCO6)cccc4c3CCN2C[C@H]1[C@H](C)O	-1	nt	nt	nt	nt
FC(F)(F)c1nnc(-c2ccccc2)nc1Oc1ccccc1	-6	0	3	-1	5
Cc1c(C2(O)CCCCC2)[nH]c2cnccc12	-6	13	127*	nt	nt
Cc1cc(C)c2[nH]c(=S)cc(C)c2c1	2	9	2	-5	2
O=C(N[C@@H]1C[C@@H]2O[C@@H](CO)CC[C@@H]2O[C@@H]1CCc1ccc(-c2ccccc2)cc1)c1cnccn1	-6	nt	nt	nt	nt
O=C(/C=C/c1ccccc1)C1C(=O)c2ccccc2C1=O	-7	11	-3	-24	7
COCCn1nnnc1CN1CCN(c2cccc(C(F)(F)F)c2)CC1	-8	-5	191*	-3	4
Nn1c(SCC(=O)Nc2ccccc2-c2ccccc2)nnc1-c1n[nH]c2c1CCC2	15	nt	nt	nt	nt
CC(C)C[C@H]1COc2cc(NCc3ccc(Cl)c(Cl)c3)ccc2S(=O)(=O)N1	6	nt	nt	nt	nt
CN(C)/C=C1\N=C(c2cccs2)OC1=O	-3	49*	-1	5	1
Clc1cccc(CNC2CCC23CCCCC3)c1 (centres undefined)	8	nt	nt	nt	nt
COC(=O)[C@]12C[C@H](CC(=O)N3CCN(C(=O)c4ccco4)CC3)C(=O)N(Cc3ccccc3)C1=C[C@H](COCc1ccccc1)O[C@@H]2C	-14	nt	nt	nt	nt
COC(=O)[C@]12C[C@H](CC(=O)NCc3cccs3)C(=O)N(CCc3ccc(OC)c(OC)c3)C1=C[C@H](COCc1ccccc1)O[C@@H]2C	5	nt	nt	nt	nt
Cc1cc(/C=C2/NC(=O)NC2=O)c(C)n1-c1ccc(N2CCOCC2)cc1	-14	34*	2	-5	-16
Cc1n[nH]c(C)c1NC(=O)c1cc([N+](=O)[O-])ccc1Cl	-12	5	142*	-4	-1
SMILES	PrPC TRFRET	GDH-TPI counter	FBA Mtb inh	BJeLR viability	RecA intein inh
O=c1c2ccccc2nc(/C=C/c2cccnc2)n1CCc1ccccc1	-13	37*	0	-5	43*
COc1ccc2c(c1)[C@@]1(OCCC=C[C@H]1C)C(=O)N2Cc1ccc(F)cc1	-2	nt	nt	nt	nt
Cn1c(=O)c(=O)n(C)c2cc(S(=O)(=O)N3CCN(c4ccccc4Cl)CC3)ccc21	5	nt	nt	nt	nt
CCN(CC)CCCNC(=O)c1cn(CC)c2cc(N3CCN(C(=O)c4ccco4)CC3)c(F)cc2c1=O	3	20	54*	-6	-1
CC(C)(C)c1ccc(C2=CC(c3ccccc3)n3ncnc3N2)cc1 (centres undefined)	nt	4	25	-9	i
Cc1noc2ncnc(Sc3ccc(Cl)cc3)c12	4	13	0	-4	13
N#CC1=C(N)Oc2cc(N)ccc2C1c1cccc(Br)c1 (centres undefined)	-6	-15	4	56*	-16
Oc1ccc(/C=N/NC(=S)N/N=C/c2ccc(O)cc2)cc1	-9	75*	4	-10	-3
COc1ccc2c(CC(=O)NC(Cc3ccc(Cl)cc3)C(=O)O)cc(=O)oc2c1C (centres undefined)	-4	10	121*	0	-3
CC(=O)Nc1ccc(NC(=O)N2CCOCC2)cc1	-5	14	1	nt	nt
C=CCN1N=C(/C=C/c2ccc(OC)cc2)CCC1=O	-11	34*	-1	4	-3
C/C(=N\Nc1ccc(Cl)c(C(=O)O)c1)c1ccccn1	4	37*	1	-5	-3
COC(=O)[C@]12C[C@H](CC(=O)NCCCN3CCCC3=O)C(=O)N(Cc3ccc(Cl)cc3Cl)C1=C[C@H](C(C)(C)C)O[C@@H]2C	-15	nt	nt	nt	nt
CCOC(=O)c1c(N)n(CCOC(=O)c2cccs2)c2nc3ccccc3nc12	6	18	173*	0	-2
CC(=O)NC(Cc1ccc(N(CCCl)CCCl)cc1)C(=O)O (centres undefined)	-3	8	1	2	1
COc1ccc(CNc2ncnc3c2[nH]c2ccccc23)cc1	16	10	17	4	6
Nc1ccc(C(=O)Nc2ccc3nc(-c4ccncc4)[nH]c3c2)cc1	8	17	-1	0	-1
O=C(CC1S/C(=N/N=C/C=C/c2ccccc2)NC1=O)Nc1ccc(C(=O)O)cc1 (centres undefined)	-3	57*	3	4	-2
COC(=O)[C@]12C[C@H](CC(=O)NCCCN3CCCC3=O)C(=O)N(CCC3=CCCCC3)C1=C[C@H](COCc1ccccc1)O[C@@H]2C	5	nt	nt	nt	nt
CCc1cc2c(=O)c(-c3nc4ccccc4n3C)coc2c(CN2CCCC(C)C2)c1O (centres undefined)	-4	34*	11	0	-4
CCOC(=O)c1cnn2c(C)cc(-c3ccc(F)cc3)nc12	-6	13	60*	6	-4
CC(=O)Nc1ccc(Nc2nc(C)c([N+](=O)[O-])c(N(C)c3ccccc3)n2)cc1	5	13	-4	2	4
Cc1ccc2nc(C)c(C(=O)N/N=C/c3ccc(N4CCOCC4)cc3)cc2c1	3	41*	-3	-5	-13
O=C(CCCN1C(=O)/C(=C/c2ccccc2)SC1=S)Nc1ccccc1O	-5	20	-3	-11	0
CCOc1ccc2oc(C(=O)NNC(=O)c3ccccc3O)c(C)c2c1	1	16	7	12	0
CN(/N=C/C=C/c1ccccc1)c1cc(=O)n(C)c(=O)[nH]1	-12	73*	-5	-16	12
COc1cccc(N/C=C(\C#N)c2ccc(OCCCF)cc2)c1	3	33*	2	0	-2
COc1ccc(CC(=O)Nc2ccc3c(c2)OC2(CCCC2)O3)c(OC)c1	2	-4	1	nt	nt
Cc1ccc(-c2cc(-c3ccco3)c(C#N)c(=O)[nH]2)cc1	-9	26	124*	-2	-33
N=c1c2c(-c3ccccc3)c(-c3ccccc3)n(Cc3ccccc3)c2ncn1CCCn1ccnc1	-11	6	4	15	11

Compound activity as filed in PubChem BioAssay.
